Rows were chosen to be rich in hits. Some 2.6% of all compounds tested hit in one or more screens of this group.
PHOSPHO1 inh: inhibitors of human PHOSPHO1 phosphatase; inhibition, % at 13.3 µM; 1.1% of 290,000 active; recombinant PHOSPHO1, absorbance phosphatase assay; Q8TCT1; AID 1565; in the data active = inhibition above about 60%
Target sequence (Q8TCT1 whole entry, looked up): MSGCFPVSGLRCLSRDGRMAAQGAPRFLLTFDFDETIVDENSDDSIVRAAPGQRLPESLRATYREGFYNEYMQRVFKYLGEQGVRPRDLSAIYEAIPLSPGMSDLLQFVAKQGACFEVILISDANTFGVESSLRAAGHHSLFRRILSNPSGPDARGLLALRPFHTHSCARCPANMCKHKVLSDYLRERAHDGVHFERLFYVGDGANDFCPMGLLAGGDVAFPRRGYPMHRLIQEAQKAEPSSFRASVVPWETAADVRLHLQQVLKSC
MLLE-PAM2 inh: blocks PAM2 peptide binding to the PABP1 MLLE domain. P11940. GST-MLLE / FITC-PAM2 fluorescence polarization. inhibition, % at 20 µM. 0.36% of 360,000 active; in the data active = inhibition above about 35%, passing the limit was not always enough;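 also: plate controls were DMSO wells with GST-MLLE for no effect and wells lacking GST-MLLE protein for full effect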
PABP polyA inh: PABP-poly(A) binding inhibition. P11940. PABP-poly(A) RNA binding, fluorescence polarization. inhibition, % at 35 µM. 1% of 290,000 active;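 also: calls also rest on retests at 20 µM and on dose response follow-up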
CRFR2-BP antag: antagonists of CRF-binding protein/CRF-R2 receptor complex. AID 588475. HEK293 CRF-R2/CRF-BP, CRF-induced calcium fluorescence. inhibition, % at 11.8 µM. 0.59% of 350,000 active;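 active = inhibition of the ligand-induced calcium signal above about 50% at the single tested concentration, limit read from the data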
eIF4H inh: inhibitors of RNA binding by human eIF4H; eIF4H fluorescence polarization binding assay; inhibition, % at 35 µM; 0.94% of 290,000 active; AID 2012;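 also: calls also rest on retests at 20 µM and on dose response follow-up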
* marks the source's active call; other numbers are inactive results; ? = inconclusive; nt = no result shown. Unless noted, no rule for the calls is given here.

SMILES	PHOSPHO1 inh	MLLE-PAM2 inh	PABP polyA inh	CRFR2-BP antag	eIF4H inh
CSc1ccc(C=NNc2ccc(S(=O)(=O)Nc3ccccc3C(=O)O)cc2[N+](=O)[O-])cc1	nt	-6.0	nt	20.2	nt
COC(=O)CSc1[nH]c2ccccc2c1[N+](=O)[O-]	-2.8	39.3*	-4.0	-0.4	-4.1
Cc1sc2ncnc(SCC(=O)NC(=O)NCc3ccco3)c2c1C	15.6	11.8	47.4*	-4.4	82.5*
O=S(=O)(O)c1cc(O)c2ccc(Nc3ccccc3)cc2c1	nt	12.8	nt	0.1	nt
CCOc1cccc(C(=O)Nc2ccccc2C(=O)N2CCOCC2)c1	9.8	12.8	2.3	-3.1	-4.7
C[C@@H]1CN([C@@H](C)CO)C(=O)CCCn2nncc2CO[C@@H]1CN(C)S(=O)(=O)c1cccc(C#N)c1	nt	-1.0	nt	-10.8	nt
COc1ccc(NC(=S)NC(=O)c2cncc(Br)c2)cc1	nt	30.7	nt	-46.9	nt
Cc1ccccc1C1NC(c2ccccc2C)C(C)C(=O)C1C (centres undefined)	32.6	-4.0	5.9	21.1	5.9
COc1ccc(OC)c(/C=N/n2c(-c3n[nH]c4c3CCC4)n[nH]c2=S)c1	27.3	-14.5	5.6	6.0	-2.3
C=CCn1c(CSc2nc3ccccc3s2)n[nH]c1=S	105.9*	-16.9	1.6	2.3	2.5
COc1cccc(NC(=O)C2CC(=O)n3cnnc3S2)c1 (centres undefined)	102.9*	31.3	9.4	14.4	-9.9
O=C(CSc1nc2c(c(=O)n1-c1ccc(Cl)cc1)SCC2)NCc1ccco1	1.2	6.3	0.6	-7.0	4.0
Cc1cc2ccccc2n1CCNC(=O)c1ccc(Br)o1	-0.2	42.7*	51.6*	5.8	58.6*
CCCCOc1ccc(C2/C(=C(/O)c3ccc4c(c3)CC(C)O4)C(=O)C(=O)N2CCCN2CCOCC2)cc1OC (centres undefined)	36.4	-9.2	-4.7	38.2	-0.9
COc1ccc(OC)c(-c2cc(C(=O)O)c3cc4ccccc4cc3n2)c1	nt	-20.1	nt	50.1*	nt
Cc1ccc(SC(C)C(=O)Nc2ccncc2)cc1 (centres undefined)	-19.9	7.9	7.5	-4.4	3.9
Cc1c(Cl)cccc1NS(=O)(=O)c1cn(C)c(=O)n(C)c1=O	-72.8	4.5	-7.7	7.5	0.4
N#Cc1c(-c2ccco2)cc(-c2ccc(F)cc2)nc1N	-7.4	-62.9	75.7*	-22.4	62.1*
NS(=O)(=O)c1cccc(NC(=O)CSc2ccccn2)c1	-15.3	-1.5	75.7*	10.5	-3.4
C=CCn1c(CSc2ccc(C)cc2)n[nH]c1=S	-36.3	-8.2	-2.9	5.3	-9.5
C#CCN(C[C@@H]1[C@@H](OC(=O)NCC2CCCCC2)[C@@H](OC(=O)NCC2CCCCC2)Cn2c(=O)n(CCCCCC)c(=O)n21)S(=O)(=O)c1ccc(C)cc1	nt	-11.7	nt	11.0	nt
Cc1ccc2sc(C)[n+](CCC(C)S(=O)(=O)[O-])c2c1 (centres undefined)	-9.7	41.2*	-4.6	-2.9	3.0
Cc1ccc(S(=O)(=O)NNC(=O)c2ccc(F)cc2)cc1	44.0	6.3	3.1	0.6	-9.8
Cc1c2c(=O)n(-c3nc4ccccc4s3)nc-2cc(O)n1Cc1ccccc1	8.1	-44.4	50.4*	15.4	59.7*
CC(=O)N=c1c(C#N)cc2c(=O)n3cccc(C)c3nc2n1Cc1ccco1	-32.0	18.8	50.3*	4.1	71.5*
SMILES	PHOSPHO1 inh	MLLE-PAM2 inh	PABP polyA inh	CRFR2-BP antag	eIF4H inh
CCCCOc1ccc2c(c1)/C(=C(\C(Cl)=C(Cl)Cl)[N+](=O)[O-])N2	-17.0	-17.7	-6.0	67.8*	7.6
Nc1c(C(=O)O)sc2nc3c(cc12)CCCC3	51.2	4.6	2.4	4.4	7.1
CCOc1ccc(N2CC(C(=O)NCc3nnnn3-c3ccc(C)c(C)c3)CC2=O)cc1 (centres undefined)	17.1	5.9	7.9	53.5*	-4.5
COc1ccc(C2CC(=O)c3sc(N)nc3C2)cc1 (centres undefined)	15.2	9.2	0.1	7.5	-7.6
CCN1CCN(CC(=O)N2N=CCC2c2ccccc2)CC1 (centres undefined)	24.0	-4.1	-3.8	69.7*	-4.3
Cc1ccc2cc(/C=C/C(=O)c3ccco3)c(Cl)nc2c1	18.8	-19.9	11.7	-25.8	5.2
Cc1ccc(-n2[nH]c(C)c(/C=N/Nc3ccc([N+](=O)[O-])cc3[N+](=O)[O-])c2=O)cc1	-1.3	-42.8	-1.8	112.4*	-6.4
CCC1S/C(=C(\C#N)C(=O)NCc2ccco2)N(c2ccc(F)cc2)C1=O (centres undefined)	76.4*	3.3	28.2	-12.0	26.6
OC(CN1CCCCC1)c1ccc2c3c(cccc13)CC2 (centres undefined)	nt	4.2	nt	-15.7	nt
O=C(O)C1Nc2ccc(Br)cc2C2C=CCC12 (centres undefined)	nt	17.9	94.4*	2.1	105.0*
O=C(c1ccco1)N1N=C(C2CCCCC2)CC1(O)C(F)(F)F (centres undefined)	10.2	-5.6	7.6	-10.4	-8.1
NC(=O)C(c1cccc(Cl)c1)c1ncc(C(F)(F)F)cc1Cl (centres undefined)	-12.0	-4.2	-2.0	5.6	-6.9
CC(=O)c1ccc(OC2(C)CCN(Cc3cc4ccccc4[nH]3)C2)cc1 (centres undefined)	nt	-9.6	nt	nt	nt
COC(=O)c1ccc(/C=C(\C#N)c2nc3ccccc3s2)cc1	37.9	-11.6	20.5*	4.9	?
COc1ccccc1C(=O)C(=O)c1ccccc1OC	nt	6.6	nt	2.4	nt
CCCCCC(=O)Nc1nc(C)c(-c2csc(Nc3cc(Cl)ccc3C)n2)s1	69.6*	17.3	-1.9	-7.2	8.4
Cc1[nH]c2ccccc2c1Cc1n[nH]c(=S)n1C	-16.5	-7.3	3.3	19.1	52.0
COc1ccccc1NC(=O)c1sc2nc(Cc3ccccc3)cc(C(F)(F)F)c2c1N	7.8	-3.4	113.3*	-66.1	65.3*
O=[N+]([O-])c1ccc(NC(=S)NCc2ccc(F)cc2)cc1	-129.9	23.1	5.6	67.5*	-2.0
Cc1cc(=O)[nH]c(SCC(=O)N2CCCc3ccccc32)n1	8.7	24.0	3.1	9.3	-5.0
CCN(CC)CCn1c(=S)[nH]c2cc(Cl)ccc2c1=O	93.8*	-14.0	-5.5	-26.1	-10.3
N#C/C(=C/c1ccccc1OCc1ccc(F)cc1)c1ccc(C(=O)O)cc1	4.6	-88.5	65.2*	-0.4	16.6
CC(C)OC(=O)c1ccccc1C(=O)c1ccc(N)c([N+](=O)[O-])c1	19.2	13.1	2.2	56.4*	-2.6
O=C(NCc1ccco1)c1ccc(S(=O)(=O)N2CCCCC2)cc1	3.4	5.8	-8.6	-2.5	-6.7

Assay outcomes deposited in PubChem by Sanford-Burnham Center for Chemical Genomics.
